Measured values reported in ChEMBL document CHEMBL3433997, “St. Jude Leishmania screening dataset” (2016).

Columns and labels:
Type in all cases: functional
[1] = target: Solute carrier family 2, facilitated glucose transporter member 1 (Homo sapiens) (UniProt P11166); test: ST_JUDE_LEISH: Cytotoxicity at 2uM final concentration against transgenic Leishmania Mexicana promastigotes LmGLUT1 that are glucose transport deficient and complemented with the human glucose transporter GLUT1. Activity is measured by DNA content using SYBR green in vitro
[2] = target: Hexose transporter 1 (Plasmodium falciparum) (UniProt O97467); test: ST_JUDE_LEISH: Cytotoxicity at 2uM final concentration against transgenic Leishmania Mexicana promastigotes LmPfHT that are glucose transport deficient and complemented with the Plasmodium falciparum hexose transporter. Activity is measured by DNA content using SYBR green in vitro
[3] = target: Glucose transporter (Leishmania mexicana) (UniProt O61059); test: ST_JUDE_LEISH: Cytotoxicity at 2uM final concentration against transgenic Leishmania Mexicana promastigotes LmGT2 that are glucose transport deficient and complemented with the L. Mexicana glucose transporter 2. Activity is measured by DNA content using SYBR green in vitro

Solute carrier family 2, facilitated glucose transporter member 1 (Homo sapiens), sequence (P11166 whole entry): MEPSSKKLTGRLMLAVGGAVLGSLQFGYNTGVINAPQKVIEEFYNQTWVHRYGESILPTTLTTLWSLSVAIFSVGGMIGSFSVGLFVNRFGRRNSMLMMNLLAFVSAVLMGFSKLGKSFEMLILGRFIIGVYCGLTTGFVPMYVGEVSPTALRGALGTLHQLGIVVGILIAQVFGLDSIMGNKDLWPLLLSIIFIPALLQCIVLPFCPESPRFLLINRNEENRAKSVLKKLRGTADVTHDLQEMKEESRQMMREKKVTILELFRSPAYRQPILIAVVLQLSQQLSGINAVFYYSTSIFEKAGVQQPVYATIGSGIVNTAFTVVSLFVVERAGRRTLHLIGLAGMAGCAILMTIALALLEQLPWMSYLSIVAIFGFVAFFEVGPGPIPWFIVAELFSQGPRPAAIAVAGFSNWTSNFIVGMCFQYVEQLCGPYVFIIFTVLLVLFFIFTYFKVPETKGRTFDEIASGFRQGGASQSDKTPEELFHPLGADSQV

| Structure (SMILES) | inhibition [1] [%] | inhibition [2] [%] | inhibition [3] [%] |
| --- | --- | --- | --- |
| CN(Cc1cccc(F)c1)C1CCN(c2cc(NC(=O)c3ccc(F)cc3)ccn2)CC1 | 6.99 | 6.01 | 6.94 |
| Cc1c(C(=O)N(C)C)sc2c1c(=O)n(Cc1ccccc1)c(=O)n2CC(=O)Nc1ccccc1F | 2.21 | 3.39 | 1.57 |
| CCc1ccc(S(=O)(=O)Nc2ccc(CCN(C)C3CCN(C)CC3)cc2)cc1 | 3.75 | 3.41 | 2.27 |
| COc1ccc(N2CCN(CCCCNC(=O)c3ccc(NC(=O)c4cc(C(F)(F)F)cc(C(F)(F)F)c4)cc3)CC2)c(OC)c1 | 1.62 | 1.33 | 1.33 |
| COc1cc(NCCCCCNc2cc(Cl)nc3ccccc23)nc2ccccc12 | 1.24 | 2.23 | 2.29 |
| CC(C)(CNCc1cccc(Oc2ccccc2)c1)c1nc(-c2ccnc(N)n2)c(-c2ccc(Cl)c(O)c2)[nH]1 | -0.85 | -0.2 | -0.78 |
| COc1ccc(CCN(C)CCOc2ccc(NC(=O)c3cc(SC)cc4c(=O)c5ccccc5[nH]c34)cc2)cc1OC | 4.06 | 3.15 | 2.82 |
| CN1CCN(CCCN(Cc2ccc(-c3cccc(CNC4CCCC4)c3)cc2)C(=O)/C=C/c2ccccc2)CC1 | 10.2 | 9.42 | 6.94 |
| COc1ccc2nccc([C@@H](O)CN3CCC(NCc4cc5ccccc5nn4)CC3)c2c1 | 6.88 | 7.17 | 7.16 |
| CCOc1ccc(NC(C)=O)c(O)c1 | 5.79 | 5.38 | 3.62 |
| O=C(Nc1cccc2ccccc12)N1CCc2cc3nccc(N4CCN5CCC[C@H]5C4)c3cc21 | 5.08 | 2.82 | 4.23 |
| Cc1ccc(NC(=O)Nc2cccc(Cl)c2)cc1-c1ccc(C(=O)Nc2ccncc2)cc1 | -1.84 | -1.56 | -1.5 |
| CN1CCC(N2CCN(Cc3ccc(-c4ccc(-c5nc6cc(F)ccc6[nH]5)s4)cc3)CC2)CC1 | 2.75 | 2.55 | -0.25 |
| CN(Cc1ccc(-c2ccc(C(F)(F)F)cc2)cc1)C(=O)Cn1c(CCc2cccc(F)c2F)nc(=O)c2ccc(N3CCN(CCN4CCCCC4)CC3)nc21 | 7.76 | 7.16 | 3.71 |
| Cc1cccc2nc(C3CCN(CC4CCN(C(=O)/C=C/c5ccc(Cl)c(Cl)c5)CC4)CC3)[nH]c12 | 10.9 | 11.5 | 10.6 |
| CC(C)Cn1c(Sc2ccc(C#N)c([N+](=O)[O-])c2)nnc1-c1cccs1 | 1.53 | 3.14 | 0.24 |
